# Results taken from PubChem BioAssay (Tox21).
# Unmarked numbers belong to inactive results. Inconclusive results are not listed. Where a call stands in place of a potency, no number is given. Activity calls are given as the source filed them. Unless noted, calls follow the shape of the dose curve; as a rule, active = well fitted curve in the direction sought with a large enough effect in the repeat runs; inconclusive = weak or mixed curves; inactive = no such curve, though single readings can be large; an effect the other way counts as inactive or inconclusive.
# How the values were obtained:
# [1] = qHTS assay to identify small molecule agonists of the hypoxia (HIF-1) signaling pathway - cell viability counter screen (AID 1224844; calls by dose curve; also: nearly all actives have a fitted effect of over 50% in size)
# Method in brief: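 Cytotoxicity measured by CellTiter-Glo ATP luminescence in the wells also read for beta-lactamase signal. Cells were HRE-bla ME-180 (2,000/well, 0.5% dialyzed FBS), exposed to compounds for 17 h at 37C.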
# [2] = qHTS assay to identify small molecule agonists of H2AX (AID 1224845; active = well fitted activation curve with a large enough effect in the signal ratio in the repeat runs, not every such curve was filed as active; the % refers to the signal ratio)
# Method in brief: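 Phospho-H2AX Ser139 measured by HTRF (ex 320 nm; em 665 and 620 nm) after 24 hr antibody incubation. Compounds, 15 concentrations, 0.76% DMSO, were applied to CHO-K1 cells for 3hr at 37C before lysis.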
# [3] = qHTS assay to identify small molecule agonists of the hypoxia (HIF-1) signaling pathway (AID 1224846; active = well fitted activation curve with a large enough effect in the signal ratio in the repeat runs, not every such curve was filed as active; the % refers to the signal ratio)
# Method in brief: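 Compounds added to ME-180 cells carrying hypoxia-response-element beta-lactamase reporter (0.5% dialyzed FBS, 5 h preplating), 17 h at 37C; agonist activity detected by CCF4-AM B/G FRET read-out.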
# [4] = qHTS assay to identify small molecule antagonists of the estrogen related receptor (ERR) signaling pathway from Tox21 library (AID 1224848); also: nearly all actives have a fitted effect of over 50% in size; also: potency is read from the fitted curve at half-maximal effect
# Method in brief: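 Luciferase luminescence (ONE-Glo, 30 min room temperature) was the read-out. Cells of the NTP-supplied ERR line, 2,000 per well, were given 6 h at 37 C before compound addition in DMSO and 18 h exposure at 37 C.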
# [5] = qHTS assay to identify small molecule agonists of the estrogen related receptor (ERR) signaling pathway from Tox21 library (AID 1224849; calls by dose curve; also: nearly all actives have a fitted effect of over 15% in size); conditions: ERR reporter cell line, ONE-Glo luciferase, 18 h; at 92.4 µM (top of the series) unless noted
# Method in brief: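 Luminescent agonist read-out (One-Glo, 30-minute room-temperature incubation) following 18-hour compound treatment at 37 C of the ERR cell line, which had been plated 6 hours before dosing.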
# [6] = qHTS RealTime-Glo MT Cell Viability Assay in HEK293 cells - 32 hour (AID 1224868); also: nearly all actives have a fitted effect of over 50% in size; also: potency is read from the fitted curve at half-maximal effect
# Method in brief: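 Homogeneous bioluminescent viability format in HEK293 cells (600 cells/well). Following 5 h at 37 C/5% CO2, 23 nL compound was pintooled; the signal was measured repeatedly during 40 h incubation.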
# [7] = A CellTox Green Cytotoxicity Assay to monitor cytotoxicity in HEK293 cells - 0 hour (AID 1224869); also: nearly all actives have a fitted effect of over 50% in size
# Method in brief: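 Fluorescence from a DNA-binding dye excluded by viable cells was measured repeatedly in the same HEK293 wells (600 cells/well) during continuous compound exposure at 37 C. Each assay gives one read point: 0, 8, 16, 24, 32 or 40 h.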
# [8] = qHTS assay to identify small molecule agonists of H2AX - cell viability counter screen (AID 1224847; calls by dose curve; also: top concentration of the series differs between compounds; nearly all actives have a fitted effect of over 30% in size)
# Method in brief: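 Quantitative HTS viability measurement: CHO-K1 wild-type cells in serum (10% FBS) medium, short 3 hr drug exposure at 37C with 0.76% DMSO, CellTiter-Glo luminescent detection.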
# [9] = qHTS RealTime-Glo MT Cell Viability Assay in HepG2 cells - 24 hour (AID 1224867); also: nearly all actives have a fitted effect of over 50% in size
# Method in brief: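 Cell number in HepG2 cultures estimated from NanoLuc luminescence generated by metabolic reduction of a prosubstrate by living cells. The homogeneous, nonlytic format allowed repeated reads at 0, 8, 16, 24, 32 and 40 h of compound exposure.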
SMILES,Potency [1],outcome [2],outcome [3],Potency [4],"activity change, positive = activation [5]",Potency [6],Potency [7],Potency [8],outcome [9]
CCC(C)OC(=O)N1CCCCC1CCO (centres undefined),inactive,inactive,inactive,inactive,2.44%,inactive,inactive,,
C=C[Si](OC)(OC)OC,inactive,inactive,inactive,,,inactive,inactive,inactive,inactive
CCC(=O)c1cccc(Cl)c1,inactive,inactive,inactive,,,inactive,inactive,inactive,inactive
C=C(C)C(=O)NCCC[N+](C)(C)C,inactive,inactive,inactive,,,inactive,inactive,inactive,
C1C2OC2C2C1C1CC2C2OC12 (centres undefined),inactive,inactive,inactive,,,inactive,inactive,inactive,inactive
O=C1OC(=O)c2cc([N+](=O)[O-])ccc21,inactive,inactive,inactive,,,inactive,inactive,inactive,
CCCCOCC(C)OCC(C)O (centres undefined),inactive,inactive,inactive,,,inactive,inactive,inactive,
COc1cc(C)cc(O)c1,inactive,inactive,inactive,,,inactive,,,inactive
O=C(O)/C=C/c1ccc(/C=C/C(=O)O)cc1,inactive,inactive,inactive,,,inactive,inactive,inactive,inactive
Cn1cnc2c(=O)[nH]c(N)nc21,inactive,inactive,inactive,,,inactive,inactive,inactive,inactive
OCCN1C[C@H](O)[C@@H](O)[C@H](O)[C@H]1CO,inactive,inactive,inactive,,,inactive,,inactive,inactive
Cc1ccc(Nc2ccc(O)c3c2C(=O)c2ccccc2C3=O)cc1,inactive,inactive,inactive,,,inactive,inactive,inactive,inactive
Nc1nc(F)nc2c1ncn2[C@@H]1O[C@H](CO)[C@@H](O)[C@@H]1O,inactive,inactive,inactive,,,inactive,inactive,inactive,inactive
CC1=CC(C)C(C=O)C(C)C1 (centres undefined),inactive,inactive,inactive,,,inactive,,inactive,inactive
CC1(C)OC(=O)Nc2ccc(Br)cc21,inactive,inactive,inactive,,,inactive,inactive,inactive,inactive
c1ccc(CCCc2ccccn2)cc1,inactive,inactive,inactive,inactive,34.3% (active),inactive,inactive,,inactive
CC(C)CCOC(=O)CC(C)C,inactive,inactive,inactive,,,inactive,,inactive,inactive
COc1cc(C(=O)N2CCOCC2)cc(OC)c1OC,inactive,inactive,inactive,,,inactive,,inactive,
COCc1ccc(COC)cc1,inactive,inactive,inactive,,,inactive,inactive,inactive,inactive
OC/C=C/c1ccccc1,inactive,inactive,inactive,,,inactive,inactive,inactive,inactive
CCN(CC)S(=O)(=O)c1ccc(C(=O)O)cc1,inactive,inactive,inactive,,,,inactive,,inactive
CN(C)C(=O)C(CCN1CCC(O)(c2ccc(Cl)cc2)CC1)(c1ccccc1)c1ccccc1,,inactive,,21.1 µM (active),-39.4% [at 42.5 µM],10.7 µM (active),inactive,,
O=C(O)CCNC(=O)c1ccc(N=Nc2ccc(O)c(C(=O)O)c2)cc1,inactive,,inactive,,,inactive,inactive,inactive,
Oc1cc(O)c2c(c1)O[C@H](c1ccc(O)c(O)c1)[C@H](O)C2,,,,,,inactive,inactive,,inactive
NS(=O)(=O)c1cc(C2(O)NC(=O)c3ccccc32)ccc1Cl (centres undefined),inactive,inactive,,,,inactive,inactive,inactive,inactive
NC1CCN(c2cccc(Cl)n2)CC1,inactive,inactive,,,,inactive,inactive,,inactive
C=CC(=O)OCCCCCC,,inactive,inactive,,,inactive,inactive,inactive,
COC(=O)CCCC(=O)O,inactive,inactive,,,,inactive,inactive,,
CC1=CC(=O)CCC1,inactive,inactive,inactive,,,inactive,inactive,,
